{"source": "PubChem BioAssay (NCATS)", "note": "Records with an inconclusive call do not appear. A number with no mark means an inactive call. The call rests on the fitted dose curve; in most records, active means well fitted cell-killing curve with a large enough effect; inconclusive means small, poorly fitted or top-dose-only effect; inactive means flat fitted curve, though single readings scatter."}
{"assay": "qHTS of pediatric cancer cell lines to identify multiple opportunities for drug repurposing: Primary screen for control Hh wild type fibroblast cells (AID 1347106);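 further: on the % scale 0 is the no-effect control and ±100 the full control effect; a drop in luminescence marks cytotoxicity and a rise apparent proliferation; nearly all actives have a fitted effect of over 55% in size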", "settings": "Hh wild-type fibroblast viability, CellTiter-Glo luminescence, 48 h; series mostly up to 46 µM; activity change, negative = cytotoxic: at the top concentration", "method_in_brief": "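Cells (500-1,000/well) in growth media were settled 5 h at 37 degrees C, then given compounds for 48 h. Viability was read as CellTiter-Glo luminescence. Primary runs used MIPE at 11 points (0.78 nM-46 µM) and NPC at 8 points (0.59 nM-46 µM); follow-ups used 11 points.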", "units": {"activity change, negative = cytotoxic": "%"}}
{"compound": "NCC1CCC(C(=O)O)CC1", "note": "(stereo not drawn)", "activity change, negative = cytotoxic": 14.7}
{"compound": "COc1ccc2c(c1)c(C1=C(c3c[nH]c4ccccc34)C(=O)NC1=O)cn2CCCN(C)C", "activity change, negative = cytotoxic": -6.97}
{"compound": "C=CC(=O)Nc1cccc(Sc2nc(Nc3ccc(N4CCN(C)CC4)cc3)ncc2Cl)c1", "activity change, negative = cytotoxic": -1.38}
{"compound": "N[C@@H](CC(=O)N1CCn2c(nnc2C(F)(F)F)C1)Cc1cc(F)c(F)cc1F", "activity change, negative = cytotoxic": -1.99}
{"compound": "Clc1ccc(COC(Cn2ccnc2)c2ccc(Cl)cc2Cl)c(Cl)c1", "note": "(stereo not drawn)", "activity change, negative = cytotoxic": -0.765}
{"compound": "CN(C)N=Nc1nc[nH]c1C(N)=O", "activity change, negative = cytotoxic": 4.58}
{"compound": "CNC(=O)c1cc(COc2nnc(Nc3ccc(Cl)cc3)c3ccoc23)ccn1", "activity change, negative = cytotoxic": 4.25}
{"compound": "CNC(=O)c1cc(Oc2ccc(NC(=O)Nc3ccc(Cl)c(C(F)(F)F)c3)c(F)c2)ccn1", "activity change, negative = cytotoxic": 2.14}
{"compound": "OC1CCC(Nc2ncc3nc(Nc4c(F)cc(F)cc4F)n([C@@H]4CCOC4)c3n2)CC1", "note": "(stereo partly drawn)", "activity change, negative = cytotoxic": -0.909}
{"compound": "C#CCN(C)CC1=Cc2ccccc2Oc2ccccc21", "activity change, negative = cytotoxic": -3.59}
{"compound": "CO[C@H]1/C=C\\O[C@@]2(C)Oc3c(C)c(O)c4c(O)c(c5c(nc6cc(C)ccn65)c4c3C2=O)NC(=O)C(C)=CC=C[C@H](C)[C@H](O)[C@@H](C)[C@@H](O)[C@@H](C)[C@H](OC(C)=O)[C@H]1C", "activity change, negative = cytotoxic": -3.12}
{"compound": "CCCCC[C@H](O)C=C[C@H]1[C@H](O)CC(=O)[C@H]1CC=CCCCC(=O)O", "activity change, negative = cytotoxic": -7.24}
{"compound": "Fc1ccc(C(c2ccc(F)cc2)N2CCN(CC=Cc3ccccc3)CC2)cc1", "activity change, negative = cytotoxic": -15.5}
{"compound": "O=C(O)CCNc1cc(N2CCc3ccccc3CC2)nc(-c2ccccn2)n1", "activity change, negative = cytotoxic": 6.23}
{"compound": "O=C(Nc1cccc(C(F)(F)F)c1)Nc1cc(S(=O)(=O)NC2CC2)ccc1-c1ccsc1", "activity change, negative = cytotoxic": 1.4}
{"compound": "CC[C@H](C)C(=O)O[C@H]1C[C@H](O)C=C2C=C[C@H](C)[C@H](CC[C@@H](O)C[C@@H](O)CC(=O)O)[C@H]21", "activity change, negative = cytotoxic": 16.4}
{"compound": "O=c1[nH]c(=O)n([C@H]2C[C@@H](O)[C@@H](CO)O2)cc1C(F)(F)F", "activity change, negative = cytotoxic": -3.85}
{"compound": "Cc1ccc(C2=Nc3ccc(Cl)cc3OC2)cc1", "activity change, negative = cytotoxic": 8.97}
{"compound": "Cc1ccccc1C(=O)c1ccc(Nc2ccc(Br)cc2N)cc1Cl", "activity change, negative = cytotoxic": 9.74}
{"compound": "CCCCCOC(=O)Nc1nc(=O)n([C@@H]2O[C@H](C)[C@@H](O)C2O)cc1F", "note": "(stereo partly drawn)", "activity change, negative = cytotoxic": -15.6}
{"compound": "C[C@@H]1CCO[C@H]2Cn3cc(C(=O)NCc4ccc(F)cc4F)c(=O)c(O)c3C(=O)N12", "activity change, negative = cytotoxic": -0.981}
{"compound": "CC(C)(O)CC(=O)NCCn1ccc2ncnc(Nc3ccc(Oc4cccc(C(F)(F)F)c4)c(Cl)c3)c21", "activity change, negative = cytotoxic": -11.6}
{"compound": "CC(=O)NCCC(=O)N[C@@H](CCC(N)=O)C(=O)N[C@@H](CO)C(=O)N[C@@H](CCC(N)=O)C(=O)N[C@@H](CCC(N)=O)C(=O)N[C@H](C(=O)N[C@@H](Cc1ccccc1)C(=O)N[C@]1(C)CCCCCCC=CCCC[C@@](C)(C(=O)N[C@@H](CCC(N)=O)C(=O)N[C@@H](CC(N)=O)C(N)=O)NC(=O)[C@H](CC(C)C)NC(=O)[C@H](CC(C)C)NC(=O)[C@@H](CCCNC(=N)N)NC(=O)[C@H](Cc2c[nH]c3ccccc23)NC(=O)[C@H](CC(C)C)NC(=O)[C@H](CC(N)=O)NC1=O)[C@H](C)O", "activity change, negative = cytotoxic": 1.19}
{"compound": "Cc1ccc(C(=O)N(CCCN)[C@@H](c2nc3cc(Cl)ccc3c(=O)n2Cc2ccccc2)C(C)C)cc1", "activity change, negative = cytotoxic": 2.24}
{"compound": "COc1ccc(-c2nc3ccc(C4=NNC(=O)CC4C)cc3[nH]2)cc1", "note": "(stereo not drawn)", "activity change, negative = cytotoxic": -1.2}
{"compound": "Nc1ccn([C@@H]2O[C@H](CO)[C@@H](O)[C@H]2O)c(=O)n1", "activity change, negative = cytotoxic": 11.8}
{"compound": "CCC(c1ccc(O)cc1)C(CC)c1ccc(O)cc1", "note": "(stereo not drawn)", "activity change, negative = cytotoxic": 0.0869}
{"compound": "CCCCn1c(=O)n(Cc2ccccc2F)c(=O)c2[nH]c(Cc3ccc(NC(C)=O)cc3)nc21", "activity change, negative = cytotoxic": -11.8}
